Assay [1] relates to Wnt5a (protein binding on small-molecule microarray). Put plainly: Wnt5a binders on small-molecule microarray, primary screen, biophysical, 635/667 nm fluorescence (AID 1142).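 Also: fluorescence read at 667 nm with signal to noise per printed feature.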 The following applies: 635 nm fluorescence, higher = more signal.
The nature of assay [2]: cell viability in Huh7 cells, primary screen, cytotoxicity control for HCV replication inhibitor project, CellTiter-Glo luminescence, basal, 48 h (AID 1143).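 Also: Huh7 hepatoma cells carrying a hepatitis C replication reporter with no stimulus; test concentration not given here.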 Particulars: Huh7 HCV replicon, higher = more signal, called active from +8 up or from −8 down. Background: In ATP-based viability assays light output follows the ATP content of the culture.
A short description of assay [3]: P. aeruginosa biofilm formation inhibitors, primary screen, PAO1 strain, BacTiter-Glo luminescence, LB-PBS (AID 1144). Particulars: 12 h, higher = more signal.
Assay [4] can be described thus: CREB reporter modulators without forskolin, primary screen, cell-based, PC12, CRE-LacZ reporter, unstimulated (AID 1145). The following applies: no forskolin, luminescence, 4.5 h, higher = more signal, called active from +8 up or from −8 down.
A short description of assay [5]: CREB reporter modulators under forskolin, primary screen, cell-based, PC12, CRE-LacZ reporter, forskolin-stimulated (AID 1146).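 Also: PC12 cells with 6xCRE LacZ reporter stimulated by forskolin 10 µM; beta-galactosidase reporter signal reflecting CREB driven transcription.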 The following applies: luminescence, 4.5 h, higher = more signal, called active from +8 up or from −8 down.
The target of assay [6] is Streptavidin (Streptomyces avidinii) (UniProt P22629). In words: streptavidin binders on small-molecule microarray, primary screen, artefact control for SMM compound annotation, biophysical, 635/667 nm fluorescence (AID 1147).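 Also: signal reflects streptavidin binding to arrayed compounds as a control protein.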 Particulars: streptavidin binding, higher = more signal.
Chain of Streptavidin (Streptomyces avidinii) (P22629 whole entry, looked up): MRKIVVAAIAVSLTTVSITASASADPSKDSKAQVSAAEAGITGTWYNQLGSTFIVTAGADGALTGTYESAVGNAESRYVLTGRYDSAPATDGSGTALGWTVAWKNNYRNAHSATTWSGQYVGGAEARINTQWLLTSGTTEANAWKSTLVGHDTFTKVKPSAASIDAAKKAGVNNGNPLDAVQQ
The nature of assay [7]: small-molecule binders of probe aInhba, primary screen, biochemical, small-molecule microarray, 635/667 nm fluorescence (AID 1148).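 Also: score merges 667nm spot fluorescence with signal-to-noise for antibody binding to printed compounds.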 Particulars: higher = more signal.
The target of assay [8] is Torsin-1A (Homo sapiens) (UniProt O14656). Put plainly: torsin A binders from cell lysate, primary screen, small-molecule microarray, wild-type, 635/667 nm (AID 1149). Particulars: COS7 hTOR1A-WT lysate, 635 nm fluorescence, higher = more signal.
Chain of Torsin-1A (Homo sapiens) (O14656 whole entry, looked up): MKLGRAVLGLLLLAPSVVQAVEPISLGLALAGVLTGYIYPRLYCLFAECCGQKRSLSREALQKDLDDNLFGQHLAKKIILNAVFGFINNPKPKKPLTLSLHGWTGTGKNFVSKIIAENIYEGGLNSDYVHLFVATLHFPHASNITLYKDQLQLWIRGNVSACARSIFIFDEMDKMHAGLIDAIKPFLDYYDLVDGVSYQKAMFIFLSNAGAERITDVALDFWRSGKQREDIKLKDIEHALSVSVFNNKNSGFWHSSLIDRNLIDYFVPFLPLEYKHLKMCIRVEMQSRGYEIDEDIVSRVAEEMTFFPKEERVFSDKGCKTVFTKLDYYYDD
The target is the same in assay [9]. Put plainly: small-molecule binders of mutant TOR1A in lysate, primary screen, cell lysate, small-molecule microarray, COS7 lysate, 635/667 nm fluorescence (AID 1150).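 Also: score pools 667 nm emission and signal to noise measuring lysate protein binding.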 Particulars: COS7 hTOR1A mutant lysate, 635 nm fluorescence, higher = more signal.
Assay [10] deals with Sonic hedgehog protein (Shh). Put plainly: small-molecule binders of Shh protein, primary screen, biochemical, small-molecule microarray, 635/667 nm fluorescence (AID 1151).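 Also: Shh protein binding to compounds spotted on small-molecule microarray slides; score combines spot fluorescence intensity with signal-to-noise across triplicate slides.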 The following applies: small-molecule microarray binding, 635 nm fluorescence; higher = more signal.
Assay [11] can be described thus: E. coli DRC41 culture turbidity changes, primary screen, E. coli filamentation inducer project, strain DRC41, OD650, 48 h (AID 1152).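 Also: E. coli MC1000 strain DRC41 lacking acrAB efflux pump and sulA.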 Particulars: E. coli DRC41 (acrAB sulA), higher = more signal, called active from +8 up or from −8 down.
Assay [12] can be described thus: small-molecule binders of probe aLefty1, primary screen, biochemical, small-molecule microarray, 635/667 nm fluorescence (AID 1153).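 Also: score merges spot fluorescence with signal-to-noise ratio from the scanned slide images.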 The following applies: higher = more signal.
A short description of assay [13]: PSAC antagonists in infected red cells, primary screen, cell-based, P. falciparum Indochina, OD700, 1 h (AID 1154). The following applies: P. falciparum Indochina infected RBC osmotic lysis, higher = more signal, called active from +8 up or from −8 down.
Assay [14] in a line: PSAC antagonists in infected red cells, primary screen, cell-based, P. falciparum Indochina, OD700, 2 h (AID 1155).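 Also: lysis reports solute entry through the parasite surface anion channel PSAC; channel blockers reduce lysis of infected cells.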 Particulars: P. falciparum Indochina infected erythrocytes, osmotic lysis OD700; higher = more signal, called active from +8 up or from −8 down.
Assay [15] in a line: osmotic lysis modulators in infected erythrocytes, primary screen, PSAC antagonist project, cell-based, P. falciparum Indochina, OD700, 3 h (AID 1156). Particulars: higher = more signal, called active from +8 up or from −8 down.
A short description of assay [16]: PSAC antagonists in infected red cells, primary screen, cell-based, P. falciparum Indochina, OD700, 18 h (AID 1157). Particulars: P. falciparum Indochina infected erythrocytes, osmotic lysis OD700, 18 h; higher = more signal, called active from +8 up or from −8 down.
Assay [17] can be described thus: modulators of S6 phosphorylation in cells, primary screen, cell-based, A549, cytoblot, luminescence, serum-stimulated (AID 1158).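 Also: serum-stimulated A549 lung adenocarcinoma cells; signal is phosphorylated S6 detected by cytoblot immunostaining with HRP secondary.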 The following applies: A549 phospho-S6 cytoblot, 5 h, higher = more signal.
Assay [18] addresses NADPH oxidase 2 (Homo sapiens) (UniProt P04839). Put plainly: NOX2-dependent H2O2 signal modulators, primary screen, NOX inhibitor project, cell-based, HEK293-NOX2, PMA-stimulated, Amplex Red fluorescence (AID 1159). Also: test concentration not given here. Particulars: 45 min, higher = more signal, called active from +8 up or from −8 down.
For assay [19], the target named is NADPH oxidase 4 (Homo sapiens) (UniProt Q9NPH5). In words: NOX4-dependent H2O2 signal modulators, primary screen, NOX inhibitor project, cell-based, HEK293-NOX4, tetracycline-induced, Amplex Red fluorescence (AID 1160). Particulars: 45 min, higher = more signal, called active from +8 up or from −8 down.
Chain of NADPH oxidase 4 (Homo sapiens) (Q9NPH5 whole entry, looked up): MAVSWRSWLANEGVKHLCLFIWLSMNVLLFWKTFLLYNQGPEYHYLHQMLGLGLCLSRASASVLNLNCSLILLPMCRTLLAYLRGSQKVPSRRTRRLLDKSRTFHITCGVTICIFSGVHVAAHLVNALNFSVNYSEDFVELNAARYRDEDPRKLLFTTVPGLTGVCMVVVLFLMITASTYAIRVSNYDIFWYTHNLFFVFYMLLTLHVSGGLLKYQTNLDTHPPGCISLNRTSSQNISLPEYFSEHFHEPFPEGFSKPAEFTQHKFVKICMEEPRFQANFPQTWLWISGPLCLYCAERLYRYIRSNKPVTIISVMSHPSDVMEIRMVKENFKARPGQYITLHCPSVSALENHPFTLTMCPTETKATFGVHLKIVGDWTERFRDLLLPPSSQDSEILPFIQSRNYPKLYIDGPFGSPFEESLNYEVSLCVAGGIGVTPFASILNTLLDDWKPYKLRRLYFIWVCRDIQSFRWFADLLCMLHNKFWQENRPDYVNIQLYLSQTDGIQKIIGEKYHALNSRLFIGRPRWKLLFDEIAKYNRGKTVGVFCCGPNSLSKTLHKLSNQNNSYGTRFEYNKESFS
Assay [20] concerns the target NADPH oxidase 5 (Homo sapiens) (UniProt Q96PH1). Put plainly: NOX5-dependent H2O2 signal modulators, primary screen, NOX inhibitor project, cell-based, HEK293-NOX5, Amplex Red fluorescence (AID 1161). The following applies: HEK293-NOX5, ionomycin, 45 min, higher = more signal.

Active and inactive are the calls of the source. Unless noted, no rule for the calls is given here.

Chain of NADPH oxidase 5 (Homo sapiens) (Q96PH1 whole entry, looked up): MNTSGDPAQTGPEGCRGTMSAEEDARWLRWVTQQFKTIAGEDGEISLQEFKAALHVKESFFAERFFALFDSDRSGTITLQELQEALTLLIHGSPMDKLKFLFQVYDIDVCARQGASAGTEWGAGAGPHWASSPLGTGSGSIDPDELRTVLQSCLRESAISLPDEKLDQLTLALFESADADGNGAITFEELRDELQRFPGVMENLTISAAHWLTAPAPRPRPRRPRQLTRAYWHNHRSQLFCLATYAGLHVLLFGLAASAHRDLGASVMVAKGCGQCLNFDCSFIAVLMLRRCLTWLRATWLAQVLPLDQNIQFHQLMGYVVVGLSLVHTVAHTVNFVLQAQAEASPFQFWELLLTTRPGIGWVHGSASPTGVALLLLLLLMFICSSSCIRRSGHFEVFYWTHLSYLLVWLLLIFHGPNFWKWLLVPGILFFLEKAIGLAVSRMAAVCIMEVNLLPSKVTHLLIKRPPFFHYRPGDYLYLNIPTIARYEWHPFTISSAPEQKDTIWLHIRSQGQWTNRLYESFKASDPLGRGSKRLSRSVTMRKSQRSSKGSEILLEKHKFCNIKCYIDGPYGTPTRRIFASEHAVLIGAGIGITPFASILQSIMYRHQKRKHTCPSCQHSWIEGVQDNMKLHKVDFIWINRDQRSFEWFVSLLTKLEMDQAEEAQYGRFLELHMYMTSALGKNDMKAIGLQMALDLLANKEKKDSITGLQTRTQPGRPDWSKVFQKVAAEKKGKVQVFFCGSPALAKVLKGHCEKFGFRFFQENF
Chain of NADPH oxidase 2 (Homo sapiens) (P04839 whole entry, looked up): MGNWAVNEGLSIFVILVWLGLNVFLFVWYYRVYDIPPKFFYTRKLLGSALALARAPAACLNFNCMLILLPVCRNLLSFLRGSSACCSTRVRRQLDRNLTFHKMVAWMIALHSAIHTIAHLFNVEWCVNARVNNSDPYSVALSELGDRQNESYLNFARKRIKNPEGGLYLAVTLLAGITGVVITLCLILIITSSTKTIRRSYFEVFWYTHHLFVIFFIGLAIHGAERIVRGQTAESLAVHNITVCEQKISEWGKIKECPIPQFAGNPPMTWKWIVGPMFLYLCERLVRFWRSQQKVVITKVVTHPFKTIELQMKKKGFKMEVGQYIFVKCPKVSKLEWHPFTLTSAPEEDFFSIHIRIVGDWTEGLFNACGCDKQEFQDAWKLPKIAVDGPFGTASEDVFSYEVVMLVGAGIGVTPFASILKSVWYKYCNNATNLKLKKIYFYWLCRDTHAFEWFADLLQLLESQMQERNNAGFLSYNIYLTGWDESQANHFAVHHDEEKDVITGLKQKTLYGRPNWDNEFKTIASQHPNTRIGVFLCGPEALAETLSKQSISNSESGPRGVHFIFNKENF

Take `C=CC[C@]1(C(=O)NCC(O)CO)N=C(c2ccc(OCCCO)cc2)O[C@H]1c1ccccc1CN=[N+]=[N-]` (stereo not given in full): the composite z-score is 0.176 in assay [1]; 0.184 in assay [6]; 0.249 in [7]; 0.598 in the assay with Torsin-1A (Homo sapiens) [8]; 2.58 in the assay with Torsin-1A (Homo sapiens) [9]; -0.803 in assay [10]. This molecule also displayed a composite z-score in assay [12] of 0.104. In addition, the z-score in [2] was -0.627 (inactive); in [3], 0.381 (inactive); in [4], 0.652 (inactive); in assay [5], -0.163 (inactive); in [11], 0.0715 (inactive); in assay [13], 15.7 (active). In addition, the z-score was 1.44 (inactive) in assay [14]; 4.83 (inactive) in [15]; 0.839 (inactive) in assay [16]; -0.99 in assay [17]; 0.871 (inactive) in [18]; 0.0808 (inactive) in assay [19]. The same molecule showed a z-score in [20] of -0.704.
On to `COc1ccc(NN2C(C(O)c3ccc(F)cc3)C=CC3C(=O)N(C4CCCCC4)C(=O)C32)cc1` (stereo not given), for which the composite z-score in [1] was 0.0942; in [6], 1.58; in assay [7] it was 0.112; in the assay with Torsin-1A (Homo sapiens) [8] it was 0.638; in the assay with Torsin-1A (Homo sapiens) [9], 0.197; in assay [10], 0.244. The composite z-score in assay [12] is 0.0561. Further, the z-score in assay [2] is -0.591 (inactive); in assay [3], -0.796 (inactive); in assay [4], 1.24 (inactive); in assay [5], 1.08 (inactive); in [11], -1.24 (inactive); in assay [13] it was 5.76 (inactive). Besides, the z-score was 1.42 (inactive) in [14]; 0.37 (inactive) in [15]; 0.856 (inactive) in assay [16]; -0.54 in assay [17]; -1.73 (inactive) in assay [18]; -3.25 (inactive) in assay [19]. This molecule displayed a z-score in assay [20] of -1.23.
Consider `O=C/C=C/c1ccc(-c2ccccc2)cc1`, for which the composite z-score was -0.166 in assay [1]; 0.175 in [6]; -0.101 in assay [7]; -0.0497 with Torsin-1A (Homo sapiens) [8]; 0.0552 in the assay with Torsin-1A (Homo sapiens) [9]; 0.083 in assay [10]. This molecule showed a composite z-score in assay [12] of -0.0186. The z-score is -2.73 (inactive) in assay [2]; 1.68 (inactive) in [3]; 2.11 (inactive) in [4]; 3.74 (inactive) in assay [5]; 1.06 (inactive) in assay [11]; 2.39 (inactive) in assay [13]. The z-score in assay [14] is -0.681 (inactive); in assay [15], -0.103 (inactive); in [16], -2.17 (inactive); in [17], 1.04; in assay [18], 0.388 (inactive); in assay [19] it was -1.85 (inactive). In assay [20], this molecule came in with a z-score of 0.605.
For `COCCOC(=O)N1C(=O)[C@@]2(c3cc(C#CCCO)ccc31)[C@H](c1ccc(O)cc1)N1[C@H](c3ccccc3)[C@H](c3ccccc3)OC(=O)[C@H]1[C@@H]2C(=O)NC[C@H](O)c1ccccc1`, the composite z-score in assay [1] is 0.0153; in assay [6], -0.331; in assay [7] it was 0.0101; in the assay with Torsin-1A (Homo sapiens) [8] it was 0.127; in the assay with Torsin-1A (Homo sapiens) [9] it was -0.0807; in assay [10] it was 1.03. Also, in assay [12], the composite z-score is -0.218. For the same molecule, the z-score in assay [2] was -1.64 (inactive); in assay [3] it was -0.718 (inactive); in [4], 0.0776 (inactive); in assay [5], -0.583 (inactive); in [11] it was 1.49 (inactive); in assay [13] it was 3.31 (inactive). The z-score in assay [14] was 1.19 (inactive); in [15] it was 0.624 (inactive); in assay [16] it was 0.555 (inactive); in assay [17] it was 0.0833; in assay [18], 0.878 (inactive); in assay [19] it was 0.521 (inactive). The same molecule returned a z-score in assay [20] of -0.0839.
Turning to `COC(=O)[C@@]1(Cc2ccccc2)[C@H]2c3cc(C(=O)N(C)C)n(Cc4nc5ccccc5[nH]4)c3C[C@H]2CN1C(=O)c1ccccc1`, the composite z-score in [1] is 0.118; in assay [6] it was 1.26; in assay [7] it was 0.337; with Torsin-1A (Homo sapiens) [8] it was 0.626; with Torsin-1A (Homo sapiens) [9], 0.853; in assay [10] it was -0.441. For the same molecule, the composite z-score in [12] is 0.0063. The z-score in [2] was -2.07 (inactive); in [3], -0.142 (inactive); in assay [4], 0.959 (inactive); in assay [5] it was -0.0536 (inactive); in [11], 0.989 (inactive); in [13] it was 4.51 (inactive). In addition, the z-score is -0.2 (inactive) in assay [14]; 0.57 (inactive) in assay [15]; -0.949 (inactive) in assay [16]; 0.965 in assay [17]; -0.273 (inactive) in assay [18]; 0.839 (inactive) in assay [19]. The molecule further returned a z-score in assay [20] of -0.155.

(Values after PubChem BioAssay.)
